Molecules are shown by their SMILES. Among all 340,000 compounds or so, about 3,300 (0.97%) were called active.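 The calls were made as follows: active = inhibition above the mean over all tested compounds plus 3 SD (cut at about 30% in these data); inactive = the rest.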 What follows is part of a selection rich in actives, with near analogues and random picks from the rest.

The inhibition is the relative decrease from the control value, in per cent.

The target of this assay is Platelet-activating factor acetylhydrolase 2, cytoplasmic (Homo sapiens) (UniProt Q99487). Briefly: inhibition of cytoplasmic PAF acetylhydrolase 2 – biochemical, fluorescence polarization, human, primary screen (AID 492956).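 Also: inhibitors block probe labeling of enzyme so polarization drops; 0% = enzyme with DMSO and 100% = wells lacking PAFAH2 protein.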 To be noted: recombinant PAFAH2, FP-rhodamine activity probe, at 3.39 µM, active compounds read high. A general note: Polarisation of emitted light reports the rotation of a fluorescent probe.
For the molecule `Cc1ccc(Nc2c(F)c(F)c(F)c(F)c2C(=O)O)c(C)c1`, the inhibition was 4.36% (inactive). On to `CCOC(=O)c1ccc(NC(=O)CNC(=O)c2ccco2)cc1`, for which the inhibition is 1.1% (inactive). The result for `COc1cnn(-c2ccc([N+](=O)[O-])cc2)c(=O)c1Cl` reads 5.97% (inactive); that for `O=C1C2C3C=CC(C3)C2C(=O)N1c1ncc([N+](=O)[O-])s1` (centres undefined), 3.52% (inactive); that for `N#Cc1nc(COc2ccc(Cl)cc2)oc1N1CCCC1`, -5.85% (inactive). Take `CC1CC1C(=O)OCC(=O)Nc1cccc(F)c1` (centres undefined): the inhibition was 78.9% (active). Take `CCCCn1c(O)c(N=NC(=O)Cn2c(C(F)(F)F)nc3ccccc32)c2ccccc21`: the inhibition was -3.07% (inactive). On to `O=C(COC(=O)c1ccccc1SCC(=O)N1CCCC1)Nc1ccccc1OC(F)F`, for which the inhibition was 49.4% (active).

Regarding `COCCNC(=O)CN1C(=O)CSc2ncccc21`, the inhibition was 3.18% (inactive). For `O=C(Cc1ccc([N+](=O)[O-])cc1)Nc1ccc(C(=O)N2CCOCC2)cc1`, the inhibition is 1.43% (inactive).

With `Cc1cc(=O)oc2c3c(cc(OCC(=O)N[C@H](C(=O)O)c4ccccc4)c12)OC(C)(C)CC3`, the inhibition was 18.3% (inactive). For `O=C(COC(=O)c1cc[n+]([O-])cc1)Nc1ccc(Cl)c(C(F)(F)F)c1`, the inhibition was -4.1% (inactive). Turning to `COc1cc(NC(=S)NCCSc2ccc(C)cc2)cc(OC)c1`, the inhibition was 5.74% (inactive). As to `COc1ccc(C(=O)COC(=O)c2ccc([N+](=O)[O-])s2)cc1OC`, the inhibition was 18.3% (inactive). On to `COCCNC(=O)NC(=O)COC(=O)C1(c2ccc(Cl)cc2)CC1`, for which the inhibition is 13% (inactive).

Turning to `CCOc1ccc2c(c1)cc(CN(C(=O)CC)C1CCCCC1)c1nnnn12`, the inhibition was 9.13% (inactive). As for `CC(C)c1nnc(NC(=O)COC(=O)/C=C/c2ccc([N+](=O)[O-])cc2)s1`, the figure is -1.12% (inactive); as for `COc1ccc(CCNC(=O)COC(=O)/C=C/c2cccs2)cc1OC`, 6.71% (inactive). As for `Cc1ccc(-c2nn(-c3ccc(F)cc3)cc2C(=O)NCC(c2cccs2)N2CCOCC2)cc1` (centres undefined), the inhibition was 3.21% (inactive). Consider `CC1CCc2c(c3ccccc3[nH]c2=O)O1` (centres undefined), for which the inhibition is -0.64% (inactive). Turning to `O=C(Oc1cccc(NC2=NS(=O)(=O)c3ccccc32)c1)c1ccncc1`, the inhibition is -0.09% (inactive). With `Cc1oc2cc(Br)c(O)c(Br)c2c1C(=O)c1ccccc1`, the inhibition is 59.6% (active). With `COc1cc(/C=C/C(=O)OCC(=O)NC(=O)NCc2ccccc2)ccc1OCC#N`, the inhibition was -1.43% (inactive). With `O=C(Nc1ccc(N2CCOCC2)cc1)c1ccc(-c2ccccc2[N+](=O)[O-])o1`, the inhibition was -11.3% (inactive). On to `CC(C)C(=O)NCC(c1cccs1)S(=O)(=O)c1ccc(F)cc1` (centres undefined), for which the inhibition was -6.08% (inactive). Turning to `Cc1cc(NC(=O)COc2ccc([N+](=O)[O-])cc2)no1`, the inhibition is -0.25% (inactive). Turning to `O=S1(=O)C=C(SCCN2CCCC2)c2ccccc21`, the inhibition is 6.55% (inactive). Turning to `CC(C)NS(=O)(=O)c1ccc(OCC(=O)NC2CCCCCC2)cc1`, the inhibition is 5.5% (inactive).

As for `COc1ccccc1CNC(=O)COC(=O)c1sc(C)nc1C`, the inhibition is 36.3% (active). For `CCOC(=O)CSc1nnc(NC(=O)c2cccc(S(=O)(=O)N3CCCC3)c2)s1`, the inhibition was 1.53% (inactive). For the molecule `O=C(C[C@@H]1C/C=C\CCC(=O)OC[C@@H]2CCCN2C1=O)NCCO`, the inhibition is 15.7% (inactive). On to `COc1ccc(NC(=O)COC(=O)c2ccc(NS(=O)(=O)/C=C/c3ccccc3)cc2)cc1`, for which the inhibition is 75.8% (active).

As to `CC(=O)N1c2ccc(S(=O)(=O)N3CCC(C(=O)N4CCN(c5ccccc5)CC4)CC3)cc2CC1C` (centres undefined), the inhibition is -4.15% (inactive). The result for `CCC(C)C(NC(=O)C1CCC(=O)N1C(=O)OCc1ccccc1)C(=O)NC(C(=O)N1CCCC1C(N)=O)C(C)CC` (centres undefined) reads 45% (active); that for `O=C(Cc1ccc(S(=O)(=O)N2CCOCC2)s1)NCCOc1ccccc1F`, 38.8% (active). In the case of `COc1ccc(NS(=O)(=O)c2ccc(O)c(C(=O)OCC(=O)NC3CCCCC3)c2)cc1`, the inhibition is 41% (active).

Regarding `COc1cc(C2C(C(=O)c3sc(C)nc3C)=C(O)C(=O)N2CCN(C)C)cc(OC)c1OC` (centres undefined), the inhibition was 2.01% (inactive). With `Cc1ccc(C)c(C(=O)COC(=O)Cn2[nH]c(=O)c3ccccc3c2=O)c1`, the inhibition was -1.71% (inactive).

Turning to `Oc1c(Cl)cc(Cl)c(Cl)c1Cc1c(O)c(Cl)cc(Cl)c1Cl`, the inhibition was 49.4% (active). As to `COc1ccc(OC)c(-c2csc(-c3cccs3)n2)c1`, the inhibition was 5.06% (inactive). On to `CC(C)(C)c1csc(NC2=NS(=O)(=O)c3ccccc32)n1`, for which the inhibition is 36.9% (active). On to `Cc1cc(F)ccc1NC(=O)C(C)n1c2ccccc2c2nc(=O)cc(C)n21` (centres undefined), for which the inhibition was -0.36% (inactive). For `CC(CCc1ccccc1)NC(=O)COC(=O)c1ccc(F)cc1` (centres undefined), the inhibition is 28% (inactive). With `CCn1c(/C=N/NC(=O)c2ccc(OC)cc2)nc2ccccc21`, the inhibition is 41.7% (active). As to `COc1cccc(N(C(=O)c2snc(C(N)=O)c2N)C(C(=O)NCC2CCCO2)c2c[nH]c3ccccc23)c1` (centres undefined), the inhibition is -0.32% (inactive). Turning to `Cc1cc(C(=O)NNC(=O)c2ccccc2O)c(C)o1`, the inhibition is 31.3% (active).

Take `O=C1CCc2cc(S(=O)(=O)N3CCC(C(=O)NCc4ccccc4Cl)CC3)ccc2N1`: the inhibition is 7.4% (inactive). Turning to `CSCCC(NC(=O)c1ccco1)C(=O)OCC(=O)Nc1ncc(Cl)c(C)c1Cl` (centres undefined), the inhibition is 0.63% (inactive). On to `Cn1c2c(c(=O)n(C)c1=O)CN(Cc1ccco1)CN2`, for which the inhibition was -2.71% (inactive). The result for `CC(OC(=O)c1c(F)cccc1F)C(=O)NCCC1=CCCCC1` (centres undefined) reads 8.3% (inactive); that for `CSc1ccc(S(=O)(=O)N2CCC(C(=O)NCc3ccncc3)CC2)cc1`, 0.67% (inactive); that for `COc1cccc(NC(=O)COC(=O)/C=C/c2ccco2)c1`, 71.4% (active). As for `CN(C)C(=O)c1ccc(NC(=O)COC(=O)c2cc3c(s2)CCCCC3)cc1`, the figure is 22.8% (inactive); as for `CCCCCNC(=O)C1c2ccccc2Oc2ccccc21`, -0.79% (inactive); as for `COC(=O)c1cc(NC(=O)Cc2ccccc2[N+](=O)[O-])ccc1Cl`, 0.54% (inactive). With `CC(=O)Nc1ccc(NC(=O)COC(=O)c2ccccc2C(=O)c2ccccc2)cc1`, the inhibition is 32.1% (active). As for `CN(C)S(=O)(=O)c1cccc(NC(=O)COC(=O)/C=C/c2cccs2)c1`, the figure is 72.2% (active); as for `COCCNC(=O)Nc1ccc2nc(-c3ccco3)c(-c3ccco3)nc2c1`, 35.8% (active). Take `O=C(c1ccc(F)cc1)N1CCCC(C(=O)N2CCCCC2)C1` (centres undefined): the inhibition was -1.35% (inactive).

On to `COc1ccccc1/C=C/C(=O)OCC(=O)NC1CCCCCC1`, for which the inhibition is 93.2% (active). On to `Cc1nc(N)nc(Cl)c1CCC1OCCO1`, for which the inhibition was -3.02% (inactive).

Regarding `CCOCc1nnc(NC(=O)CCC2CCCCC2)s1`, the inhibition is 3.07% (inactive). With `Cc1cc(C)c2nc(NC(=O)C3CCCO3)sc2c1` (centres undefined), the inhibition is -3.31% (inactive). The result for `O=C(OCC(=O)N1CCN(C(=O)c2ccco2)CC1)c1ccccc1Cc1ccccc1` reads 10.9% (inactive); that for `COc1ccc(S(=O)(=O)N2CCOCC2)cc1NC(=O)Cc1coc2cc(C)ccc12`, 39.9% (active); that for `CC(Nc1ccc([N+](=O)[O-])cc1[N+](=O)[O-])c1ccccc1` (centres undefined), 4.73% (inactive).

As for `Cc1nc([N+](=O)[O-])nn1C12CC3CC(CC(Br)(C3)C1)C2`, the inhibition was 4.57% (inactive). `CCN(CC)CCn1c2ccc(Cl)cc2c2nc(C)sc21`: the inhibition is -2.76% (inactive). The result for `c1coc(-c2nc3nc4ccccc4n3nc2-c2ccco2)c1` reads 45.7% (active). On to `Cc1ccc(S(=O)(=O)N(C)C)cc1NC(=O)/C=C/c1cccs1`, for which the inhibition is 5.59% (inactive). Take `Cc1ccc(C(=O)OCC(=O)Nc2ccc(Cl)cn2)cc1S(=O)(=O)N1CCOCC1`: the inhibition is 55.8% (active). As to `Cc1cccc(C(=O)Nc2ccc(C(=O)N/N=C/c3cccc(C)n3)cc2)c1`, the inhibition is -6.77% (inactive). For the molecule `O=C(/C=C/c1ccccc1[N+](=O)[O-])OCC(=O)N1CCCC1`, the inhibition is 7.52% (inactive). For `NS(=O)(=O)c1ccc(NS(=O)(=O)/C=C/c2ccccc2)cc1`, the inhibition was 4.92% (inactive). For `O=C(COc1ccccc1O)NC1CCCC1`, the inhibition is 1.1% (inactive). For the molecule `C=CCc1c(C)nc2cc(-c3ccccc3)[nH]n2c1=O`, the inhibition was 0.26% (inactive).

`O=[N+]([O-])c1cc(Cl)cc(/C=N/NC(=S)Nc2cc(S(=O)(=O)N3CCOCC3)ccc2Cl)c1O`: the inhibition is 85.2% (active). Consider `C=CCOc1ccc(C(=O)Nc2ccccc2C(=O)N2CCCC2)cc1`, for which the inhibition was 7.79% (inactive). As to `Cc1cc(-n2cnc(-c3cn(C)nc3C)n2)no1`, the inhibition was 2.99% (inactive).

Consider `O=C(CCC(=O)c1cccs1)NC1CCCCCC1`, for which the inhibition is 8.2% (inactive). For the molecule `CCOc1ncccc1C(=O)N(C)CC(=O)Nc1ccc(F)cc1`, the inhibition was -4.72% (inactive).

Consider `Cc1ccc(S/C(=N\S(=O)(=O)c2ccc(Cl)cc2)c2ccccc2)cc1`, for which the inhibition is 5.84% (inactive). With `CCn1c(Cc2ccc(OC)cc2)nnc1SCC(=O)Nc1ccc(N2CCOCC2)cc1`, the inhibition is -3.23% (inactive). As to `Cc1cc(C)c(C#N)c(Nc2cccc(Br)c2)n1`, the inhibition was -4.25% (inactive).

As to `CC(=O)Nc1cccc(C(=O)OCC(=O)NCc2cc(C)c(O)c(C)c2)c1`, the inhibition is 7.09% (inactive).

In the case of `Cc1cc(NC(=O)COC(=O)/C=C/c2ccc(C)o2)no1`, the inhibition is 33.3% (active). As for `CCn1c(N)c(Br)c(=O)[nH]c1=O`, the inhibition was -4.56% (inactive).

For the molecule `C[C@H](NC(=O)c1ccccc1Cl)C(=O)OCC(=O)N1CCN(c2ccccc2)CC1`, the inhibition is -2.12% (inactive). On to `CN(Cc1ccccc1)C(=O)C(=O)c1cn(CC(=O)N2CCCC2)c2ccccc12`, for which the inhibition is 5.94% (inactive). For the molecule `COc1cc(C(c2c(NC(=O)c3ccco3)sc(C)c2C)N2CCOCC2)cc(OC)c1OC` (centres undefined), the inhibition is 2.1% (inactive). `CSc1ccc(-c2c(C#N)c(N)nc3c2c(C)nn3-c2ccccc2)cc1`: the inhibition was -18.9% (inactive). Turning to `O=c1cccc(-c2ccc(Br)cc2)o1`, the inhibition is 1.7% (inactive). For `CC(C)CNC(=O)COC(=O)/C=C/c1ccccc1[N+](=O)[O-]`, the inhibition is 72.8% (active).

As to `COc1ccc(NS(=O)(=O)c2cc(NC(=O)C3CCCCC3)ccc2N2CCOCC2)cc1`, the inhibition was 0.82% (inactive). As to `CCOc1ccc(NC(=O)C2CCN(C(=O)N3CCOc4ccccc43)CC2)cc1`, the inhibition was -3.71% (inactive). `CC1=NC2(CCCc3c2no[n+]3[O-])N(O)C1(C)C` (centres undefined): the inhibition is -4.68% (inactive). Regarding `COc1cccc(NC(=O)CN(C)C(=O)/C=C/c2cc(OC)ccc2OC)c1`, the inhibition was 1.18% (inactive). As for `COc1cc(/C=C/C(=O)OCC(=O)NCCCc2ccccc2)ccc1O`, the inhibition was 48.4% (active). Consider `Cc1cc(C(=O)N/N=C/c2ccc(O)c([N+](=O)[O-])c2)c(C)n1-c1ccc(F)cc1`, for which the inhibition was 15.3% (inactive).

As for `COc1cc(NC(=O)COC(=O)c2cc(S(=O)(=O)N3CCOCC3)ccc2F)cc(OC)c1`, the inhibition is -0.21% (inactive). On to `COc1cc2c(cc1O)C(SC)=NC(C)(C)C2`, for which the inhibition was 4.6% (inactive). On to `C/C=N/NC(=O)CCCC(=O)N/N=C/C`, for which the inhibition was -3.09% (inactive). The result for `O=C(OCc1cn(-c2ccc(Cl)c(Cl)c2)nn1)c1ccccc1Cl` reads 44.2% (active); that for `O=c1oc(-c2ccco2)nc2sc3c(c12)CCCCC3`, 46.4% (active).
